This is an account of results in paper PMC5540273 (PLoS ONE, 2017).
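Note: KINOMEscan kinase panel screen.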

The first assay deals with PLK3. The settings on record: concentration: 1 μM, replicates: in singlicate; n = 1.
In the case of `CSc1ccc(-c2cc3ncnc(SCC(=O)O)c3s2)cc1`, the “%Inh” value is on record as 0%.

For `CCc1nc(-c2cccc(C)c2)c(-c2ccnc(NCc3ccccc3)c2)s1`, the “%Inh” value was 6%.

On to `COCCNC(=O)c1ccc(-c2cc(C(=O)NC3CC3)cc(F)c2C)cc1` [GW868318], for which the “%Inh” value is recorded as 33%.

Consider `COc1ccc(COc2cc(-n3cnc4ccccc43)sc2C(N)=O)cc1` [GSK1024304], for which the “%Inh” value was 86%.

As to `COc1cc2ncn(-c3cc(OCc4sccc4Cl)c(C(N)=O)s3)c2cc1OC` [GSK448459], the “%Inh” value was found to be 99.5%.

For `O=C(NCCNc1ccnc(Nc2ccc(F)cc2)n1)c1cc2ccccc2s1` [GSK1379874], the “%Inh” value was 0%.

Turning to `Cc1cccc(-c2nc(Nc3ccc4ncsc4c3)c3ccccc3n2)n1` [GW867588], the “%Inh” value was found to be 16%.

Take `c1ccc(-c2n[nH]cc2-c2ccnc3ccccc23)nc1` [GW271431]: the “%Inh” value amounted to 0%.

In the case of `O=C(NCCNc1ccnc(Nc2ccc(F)cc2)n1)Nc1ccccc1F` [GSK1379880], the “%Inh” value was 0%.

For `Cc1nnc(-c2ccc3occ(-c4ccc(C(C)O)cc4)c3c2)o1` (stereo not shown), the “%Inh” value is given as 0%.

`NS(=O)(=O)c1cccc(-c2ccc3nccc(-c4cccc(S(N)(=O)=O)c4)c3c2)c1` [GW867253]: the “%Inh” value turned out to be 30%.

Regarding `CCCCCc1nc2c(N)ncnc2n1CCCCC` [SKF-97255], the “%Inh” value worked out at 27%.

As to `Cl.Oc1cccc(Nc2ccnc3cc(-c4ccncc4)ccc23)c1` [GW494601], the “%Inh” value came out at 0%.

Consider `Fc1ccc(-c2ncn(CCCN3CCOCC3)c2-c2cccnc2)cc1` [SB-211743], for which the “%Inh” value was determined as 15%.

Consider `Cc1ccc(C(=O)NCC(N)=O)cc1-n1c(C)cc(OCc2ccc(F)cc2F)c(Br)c1=O`, for which the “%Inh” value was found to be 0%.

As to `NS(=O)(=O)CCc1cccc(Nc2nccc(-c3c(-c4cccc(NC(=O)c5c(F)cccc5F)c4)nn4ccccc34)n2)c1` [GSK336735], the “%Inh” value was 48%.

For the compound `COC(=O)Nc1nc2cc(Oc3ccc(NC(=O)Nc4cc(F)ccc4F)cc3)ccc2[nH]1.Cl` [GW701424], the “%Inh” value is listed as 0%.

In the case of `Cc1cn2c(=O)cc(N3CCOCC3)nc2n1Cc1cccc(Cl)c1Cl` [GSK2334006], the “%Inh” value came out at 0%.

For `N#Cc1c(N2CCOCC2)sc(-c2ccn[nH]2)c1-c1ccc(Cl)cc1`, the “%Inh” value amounted to 15%.

Consider `Cc1cccc(Cn2ccn3c(=O)cc(N4CCOCC4)nc23)c1` [GSK2297542], for which the “%Inh” value amounted to 0%.

On to `COc1ccc(CNC(=O)NC2CCN(c3ccnc(Nc4ccc(OC)cc4)n3)C2)cc1` (stereo not shown) [GSK1379727], for which the “%Inh” value is recorded as 0%.

Regarding `c1ccc(-c2cc(-c3c[nH]nc3-c3ccccn3)ccn2)cc1` [GW576604], the “%Inh” value is recorded as 0%.

With `COc1cc2c(cc1OCCN1CCN(C)CC1)ncc1c3ccc(C#N)cc3[nH]c21`, the “%Inh” value is given as 16%.

As to `COc1ccc(Nc2nccc(N3CCC(NC(=O)Nc4cccc(C(C)=O)c4)C3)n2)cc1` (stereo not shown) [GSK1379731], the “%Inh” value was found to be 0%.

On to `Cc1ccc(NC(=O)c2ccnc(N3CCN(C)CC3)c2)cc1-c1ccc(C(=O)NCC2CC2)cc1` [GW775604], for which the “%Inh” value was 5%.

As for `Cc1c(Cn2c(C)nn3c(=O)cc(N4CCOC(C)C4)nc23)cccc1C(F)(F)F` (stereo not shown) [GSK2344444], the “%Inh” value came to 0%.

On to `O=C(NCCCN1CCOCC1)c1cccc(Nc2nccc(Nc3ccc(Oc4ccccc4)cc3)n2)c1` [GW663929], for which the “%Inh” value worked out at 4%.

For the compound `Nc1nc(-c2ccc3c(N)n[nH]c3c2)cc(N2CCCC2)n1` [GSK2227430], the “%Inh” value is reported as 0%.

Consider `Nc1nccc(-c2c(-c3ccc(F)cc3)ncn2C2CCN(CC(F)(F)F)CC2)n1` [SB-236560], for which the “%Inh” value worked out at 0%.

Turning to `COc1ccc(S(=O)(=O)NC2CCN(c3cc(C)nc(Nc4cccc(C#N)c4)n3)CC2)cc1.O=C(O)C(F)(F)F` [GSK1653539], the “%Inh” value was determined as 0%.

For the compound `CN(C1=C(c2ccccc2)C(=O)NC1=O)c1ccccc1` [SB-334860], the “%Inh” value is recorded as 0%.

On to `CC(C)(CN)c1nc(-c2ccc(Cl)c(O)c2)c(-c2ccncc2)[nH]1.O=C(O)C(F)(F)F` [SB-477794], for which the “%Inh” value stood at 0%.

Turning to `CN1c2ccc(CNc3ccc(F)cc3)cc2-c2c(cnn2C)S1(=O)=O`, the “%Inh” value turned out to be 11%.

On to `COc1cc(Nc2nccc(N3CCC(NC(=O)c4cccc(NC(C)=O)c4)C3)n2)cc(OC)c1OC` (stereo not shown) [GSK1379754], for which the “%Inh” value stood at 3%.

A further assay has as its system PLK4. Conditions: concentration: 1 μM, replicates: in singlicate; n = 1.
`CSc1ccc(-c2cc3ncnc(SCC(=O)O)c3s2)cc1`: the “%Inh” value was found to be 11%.

Consider `CCc1nc(-c2cccc(C)c2)c(-c2ccnc(NCc3ccccc3)c2)s1`, for which the “%Inh” value is recorded as 0%.

Consider `COCCNC(=O)c1ccc(-c2cc(C(=O)NC3CC3)cc(F)c2C)cc1` [GW868318], for which the “%Inh” value came out at 34%.

Turning to `COc1ccc(COc2cc(-n3cnc4ccccc43)sc2C(N)=O)cc1` [GSK1024304], the “%Inh” value stood at 4%.

As for `COc1cc2ncn(-c3cc(OCc4sccc4Cl)c(C(N)=O)s3)c2cc1OC` [GSK448459], the “%Inh” value is reported as 4%.

As to `O=C(NCCNc1ccnc(Nc2ccc(F)cc2)n1)c1cc2ccccc2s1` [GSK1379874], the “%Inh” value is recorded as 0%.

Consider `Cc1cccc(-c2nc(Nc3ccc4ncsc4c3)c3ccccc3n2)n1` [GW867588], for which the “%Inh” value was 14%.

Turning to `c1ccc(-c2n[nH]cc2-c2ccnc3ccccc23)nc1` [GW271431], the “%Inh” value came to 0%.

In the case of `O=C(NCCNc1ccnc(Nc2ccc(F)cc2)n1)Nc1ccccc1F` [GSK1379880], the “%Inh” value was 0%.

Turning to `Cc1nnc(-c2ccc3occ(-c4ccc(C(C)O)cc4)c3c2)o1` (stereo not shown), the “%Inh” value is on record as 21%.

In the case of `NS(=O)(=O)c1cccc(-c2ccc3nccc(-c4cccc(S(N)(=O)=O)c4)c3c2)c1` [GW867253], the “%Inh” value was determined as 14%.

In the case of `CCCCCc1nc2c(N)ncnc2n1CCCCC` [SKF-97255], the “%Inh” value is 25%.

In the case of `Cl.Oc1cccc(Nc2ccnc3cc(-c4ccncc4)ccc23)c1` [GW494601], the “%Inh” value came to 25%.

Take `Fc1ccc(-c2ncn(CCCN3CCOCC3)c2-c2cccnc2)cc1` [SB-211743]: the “%Inh” value is reported as 0%.

`Cc1ccc(C(=O)NCC(N)=O)cc1-n1c(C)cc(OCc2ccc(F)cc2F)c(Br)c1=O`: the “%Inh” value turned out to be 0%.

For the compound `NS(=O)(=O)CCc1cccc(Nc2nccc(-c3c(-c4cccc(NC(=O)c5c(F)cccc5F)c4)nn4ccccc34)n2)c1` [GSK336735], the “%Inh” value was found to be 12%.

With `COC(=O)Nc1nc2cc(Oc3ccc(NC(=O)Nc4cc(F)ccc4F)cc3)ccc2[nH]1.Cl` [GW701424], the “%Inh” value is 0%.

On to `Cc1cn2c(=O)cc(N3CCOCC3)nc2n1Cc1cccc(Cl)c1Cl` [GSK2334006], for which the “%Inh” value came to 0%.

In the case of `N#Cc1c(N2CCOCC2)sc(-c2ccn[nH]2)c1-c1ccc(Cl)cc1`, the “%Inh” value is recorded as 19%.

Consider `Cc1cccc(Cn2ccn3c(=O)cc(N4CCOCC4)nc23)c1` [GSK2297542], for which the “%Inh” value turned out to be 0%.

For `COc1ccc(CNC(=O)NC2CCN(c3ccnc(Nc4ccc(OC)cc4)n3)C2)cc1` (stereo not shown) [GSK1379727], the “%Inh” value was found to be 0%.

Take `c1ccc(-c2cc(-c3c[nH]nc3-c3ccccn3)ccn2)cc1` [GW576604]: the “%Inh” value was 0%.

Consider `COc1cc2c(cc1OCCN1CCN(C)CC1)ncc1c3ccc(C#N)cc3[nH]c21`, for which the “%Inh” value worked out at 0%.

As for `COc1ccc(Nc2nccc(N3CCC(NC(=O)Nc4cccc(C(C)=O)c4)C3)n2)cc1` (stereo not shown) [GSK1379731], the “%Inh” value turned out to be 0%.

For the compound `Cc1ccc(NC(=O)c2ccnc(N3CCN(C)CC3)c2)cc1-c1ccc(C(=O)NCC2CC2)cc1` [GW775604], the “%Inh” value amounted to 0%.

On to `Cc1c(Cn2c(C)nn3c(=O)cc(N4CCOC(C)C4)nc23)cccc1C(F)(F)F` (stereo not shown) [GSK2344444], for which the “%Inh” value is 0%.

In the case of `O=C(NCCCN1CCOCC1)c1cccc(Nc2nccc(Nc3ccc(Oc4ccccc4)cc3)n2)c1` [GW663929], the “%Inh” value stood at 17%.

As to `Nc1nc(-c2ccc3c(N)n[nH]c3c2)cc(N2CCCC2)n1` [GSK2227430], the “%Inh” value is reported as 0%.

With `Nc1nccc(-c2c(-c3ccc(F)cc3)ncn2C2CCN(CC(F)(F)F)CC2)n1` [SB-236560], the “%Inh” value is 17%.

Take `COc1ccc(S(=O)(=O)NC2CCN(c3cc(C)nc(Nc4cccc(C#N)c4)n3)CC2)cc1.O=C(O)C(F)(F)F` [GSK1653539]: the “%Inh” value is 0%.

Regarding `CN(C1=C(c2ccccc2)C(=O)NC1=O)c1ccccc1` [SB-334860], the “%Inh” value amounted to 21%.

As for `CN1c2ccc(CNc3ccc(F)cc3)cc2-c2c(cnn2C)S1(=O)=O`, the “%Inh” value was 0%.

Regarding `COc1cc(Nc2nccc(N3CCC(NC(=O)c4cccc(NC(C)=O)c4)C3)n2)cc(OC)c1OC` (stereo not shown) [GSK1379754], the “%Inh” value worked out at 75%.
